This note sets out measurements from PubChem BioAssay (EPA / NIEHS).

Records with an inconclusive call do not appear. Active and inactive are the calls of the source. Rule for the calls, unless noted: active = hit-call score of the fitted dose curve at least 0.9, where 1 is the maximum; inactive = score below 0.9.

One may read the AC50 as the concentration giving half of the maximal activity seen.

Test [1] deals with Paired box protein Pax-6 (Homo sapiens) (UniProt P26367). The experiment in a line: ATG_Pax6_CIS: Attagene CIS-FACTORIAL HepG2 Assay for human Paired Box 6 (PAX6) (AID 2282956). The conditions noted are these: HepG2 CIS-FACTORIAL PAX6 reporter transcription, RNA readout; actives raise or lower the signal. Put shortly:
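HepG2 cells transiently transfected with multiplexed cis-promoter reporter units (endogenous TF activity) were dosed for 24 h. Reporter mRNA was quantified by RT-PCR, 6-FAM labeling, HpaI digestion and capillary electrophoresis; bidirectional fitting versus DMSO baseline.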

Test [2] in a line: ATG_PXRE_CIS: Attagene CIS-FACTORIAL HepG2 Assay for human Pregnane X Receptor Element (PXRE) (AID 2282957). The conditions noted are these: HepG2 Attagene CIS-FACTORIAL PXRE reporter, mRNA; actives raise or lower the signal. Put shortly:
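HepG2 cells transiently transfected with cis-regulated multiple reporter transcription units; endogenous factor activity measured as reporter mRNA 24 h after dosing. RT-PCR, fluorescent primer extension, HpaI digestion, capillary electrophoresis; bidirectional fit versus DMSO baseline.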

Test [3] is described as follows: ATG_RORE_CIS: Attagene CIS-FACTORIAL HepG2 Assay for human RAR-related Orphan Receptor Element (RORE) (AID 2282959). The conditions noted are these: HepG2 Attagene cis-factorial RORE reporter, mRNA; actives raise or lower the signal. Put shortly:
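HepG2 cells carrying transiently transfected cis-regulated reporter units; RORE-driven reporter mRNA quantified 24 h post-dosing by RT-PCR, 6-FAM primer extension, HpaI digestion and capillary electrophoresis. Bidirectional fit versus DMSO.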

A short description of test [4]: ATG_Sox_CIS: Attagene CIS-FACTORIAL HepG2 Assay for human SRY-box transcription factor (SOX) (AID 2282960). The conditions noted are these: HepG2 Attagene cis-factorial SOX reporter, mRNA; actives raise or lower the signal. In short, it runs like this:
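HepG2 cells transiently transfected with multiple cis-regulated reporter units, then dosed for 24 h. Reporter mRNA quantified by RT-PCR, fluorescent labelling, HpaI digestion and capillary electrophoresis; bidirectional fit versus DMSO.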

Test [5] deals with Transcription factor Sp1 (Homo sapiens) (UniProt P08047). The test is described as follows: ATG_Sp1_CIS: Attagene CIS-FACTORIAL HepG2 Assay for human Specificity Protein 1 (Sp1) (AID 2282961). The conditions noted are these: HepG2 Sp1 cis-reporter transcription, actives raise or lower the signal. In short, it runs like this:
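HepG2 cells transiently transfected with multiplexed cis-regulated reporter constructs, chemical exposure 24 h. Reporter mRNA quantified by RT-PCR with capillary electrophoresis; bidirectional fit relative to DMSO.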

Test [6] in a line: ATG_SREBP_CIS: Attagene CIS-FACTORIAL HepG2 Assay for human Sterol Regulatory Element Binding (SREBP) (AID 2282962). The conditions noted are these: HepG2 Attagene cis-factorial SREBP reporter, mRNA; actives raise or lower the signal. In short, it runs like this: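 HepG2 cells transiently transfected with multiplexed cis-element reporter units report endogenous transcription factor activity. After 24 h of chemical exposure, reporter mRNA was quantified by RT-PCR, 6-FAM labelling, HpaI digestion and capillary electrophoresis; bidirectional fits used DMSO as baseline.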

The target in test [7] is Signal transducer and activator of transcription 3 (Homo sapiens) (UniProt P40763). The test is described as follows: ATG_STAT3_CIS: Attagene CIS-FACTORIAL HepG2 Assay for human Signal Transducer and Activator of Transcription 3 (STAT3) (AID 2282963). The conditions noted are these: HepG2, Attagene cis-factorial STAT3 reporter transcription; actives raise or lower the signal. In short, it runs like this:
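Values derive from bidirectional fits relative to DMSO of reporter mRNA levels, measured by RT-PCR with capillary electrophoresis, in HepG2 cells carrying transiently transfected cis-regulated reporter units and exposed 24 h.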

Test [8] in a line: ATG_TA_CIS: Attagene CIS-FACTORIAL HepG2 Assay for human TA Basal Promoter (AID 2282964). The conditions noted are these: HepG2 Attagene CIS-factorial TA basal promoter reporter; actives raise or lower the signal. Put shortly: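 Background-control readout: TA basal promoter reporter mRNA, fitted in both directions relative to DMSO. Measured by RT-PCR and capillary electrophoresis 24 hours after treating HepG2 human liver cells transiently carrying multiplexed cis-regulated reporter constructs.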

Test [9] can be described thus: ATG_TCF_b_cat_CIS: Attagene CIS-FACTORIAL HepG2 Assay for human T-Cell-Factor with beta-catenin (TCF/b-cat) (AID 2282965). The conditions noted are these: HepG2 TCF/beta-catenin cis-reporter transcription, actives raise or lower the signal. Put shortly:
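HepG2, transient MRTU transfection, cis-element-driven reporters (endogenous TFs). 24 h compound exposure. Readout: reporter mRNA by RT-PCR + 6-FAM primer extension, HpaI digest, capillary electrophoresis. Gain/loss fit vs DMSO baseline.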

A short description of test [10]: ATG_TAL_CIS: Attagene CIS-FACTORIAL HepG2 Assay for human TAL Basal Promoter (AID 2282966).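 Note: background control endpoint measuring basal TAL promoter reporter mRNA not a specific factor.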 The conditions noted are these: HepG2 Attagene cis-factorial TAL promoter reporter; actives raise or lower the signal. Put shortly:
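HepG2 cells were transiently transfected with promoter-driven multiplexed reporter units and dosed for 24 h. Reporter mRNA was measured by RT-PCR with capillary electrophoresis fluorescence; bidirectional fits used DMSO as baseline, serving as a background control.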

Test [11] is described as follows: ATG_TGFb_CIS: Attagene CIS-FACTORIAL HepG2 Assay for human Transforming Growth Factor (TGF) (AID 2282967). The conditions noted are these: HepG2 Attagene CIS TGFb reporter, mRNA transcription; actives raise or lower the signal. In short, it runs like this: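 Endogenous TGFB1-linked transcription factor activity read as reporter mRNA via RT-PCR and capillary electrophoresis, 24 h after dosing transiently transfected HepG2 cells. Gain or loss of signal fitted relative to DMSO.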

Test [12] can be described thus: ATG_VDRE_CIS: Attagene CIS-FACTORIAL HepG2 Assay for human Vitamin D Receptor Element (VDRE) (AID 2282968). The conditions noted are these: HepG2 VDRE cis-reporter transcription, actives raise or lower the signal. In short, it runs like this:
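Cell-based multiplexed reporter format in human liver HepG2 cells, 24 h post-dose. Fluorescence from capillary electrophoresis of reporter cDNA gives the signal, with DMSO as negative control and baseline.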

Test [13] concerns the target Nuclear receptor subfamily 1 group I member 3 (Homo sapiens) (UniProt Q14994). The experiment in a line: ATG_CAR_TRANS: Attagene TRANS-FACTORIAL HepG2 Assay for human Constitutive Androstane Receptor (CAR) (AID 2282969; active = hit-call score of the fitted dose curve at least 0.9, where 1 is the maximum;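 note: activators raise reporter mRNA above DMSO so AC50 marks induction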). The conditions noted are these: HepG2 Attagene TRANS-FACTORIAL CAR reporter. Put shortly: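 HepG2 cells transiently transfected with GAL4-UAS reporter units; TRANS format reads activity of exogenous chimeric NR-Gal4 protein. After 24 h dosing, reporter mRNA quantified by RT-PCR, 6-FAM labelling and capillary electrophoresis; gain of signal fitted against DMSO.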

For test [14], the target named is X-box-binding protein 1 (Homo sapiens) (UniProt P17861). The experiment in a line: ATG_Xbp1_CIS: Attagene CIS-FACTORIAL HepG2 Assay for human X-box Binding Protein 1 (XBP1) (AID 2282972). The conditions noted are these: HepG2 XBP1 cis-element reporter, Attagene multiplex; actives raise or lower the signal. In short, it runs like this:
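HepG2 cells transiently transfected with cis-regulated multiple reporter transcription units; endogenous transcription factor activity measured 24 hours after chemical dosing. Reporter mRNA quantified by RT-PCR, 6-FAM primer extension, HpaI digestion and capillary electrophoresis; bidirectional fitting versus DMSO.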

A short description of test [15]: ATG_M_19_TRANS: Attagene TRANS-FACTORIAL HepG2 Assay for M19 Transcription Factor (Internal Marker) (AID 2282974; active = hit-call score of the fitted dose curve at least 0.9, where 1 is the maximum). The conditions noted are these: HepG2 Attagene TRANS-FACTORIAL M19 internal marker reporter. In short, it runs like this:
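HepG2 transiently transfected with GAL4-UAS multiplex reporter constructs, exposed 24 h; reporter RNA quantified by RT-PCR, 6-FAM labeling, HpaI digestion and capillary electrophoresis; internal background marker fitted upward versus DMSO.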

For test [16], the target named is Glucocorticoid receptor (Homo sapiens) (UniProt P04150). The experiment in a line: ATG_GR_TRANS: Attagene TRANS-FACTORIAL HepG2 Assay for human Glucocorticoid Receptor (GR) (AID 2282978; active = hit-call score of the fitted dose curve at least 0.9, where 1 is the maximum;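 note: activators score as hits since higher reporter transcript over DMSO is fitted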). The conditions noted are these: HepG2 Attagene TRANS GR reporter, mRNA transcription. Put shortly: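 HepG2 cells transiently transfected with GAL4-UAS reporter units and exogenous GR-Gal4 chimera, dosed 24 h. Reporter mRNA by RT-PCR, FAM labeling, HpaI digest and capillary electrophoresis; gain-of-signal fit versus DMSO.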

Test [17] addresses Estrogen-related receptor gamma (Homo sapiens) (UniProt P62508). The experiment in a line: ATG_ERRg_TRANS: Attagene TRANS-FACTORIAL HepG2 Assay for human Estrogen-Related Receptor gamma (ERRg) (AID 2282977; active = hit-call score of the fitted dose curve at least 0.9, where 1 is the maximum;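 note: hits increase reporter signal over DMSO so potencies reflect activators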). The conditions noted are these: HepG2 Attagene TRANS reporter, ERRg transactivation. In short, it runs like this: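 HepG2 cells transiently transfected with multiplexed GAL4-UAS reporter units and chimeric NR-Gal4 constructs were exposed to test chemicals for 24 h. Reporter mRNA was measured by RT-PCR, 6-FAM primer extension, HpaI digestion and capillary electrophoresis; gain-of-signal versus DMSO.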

Sequence of Paired box protein Pax-6 (Homo sapiens) (P26367 whole entry, looked up): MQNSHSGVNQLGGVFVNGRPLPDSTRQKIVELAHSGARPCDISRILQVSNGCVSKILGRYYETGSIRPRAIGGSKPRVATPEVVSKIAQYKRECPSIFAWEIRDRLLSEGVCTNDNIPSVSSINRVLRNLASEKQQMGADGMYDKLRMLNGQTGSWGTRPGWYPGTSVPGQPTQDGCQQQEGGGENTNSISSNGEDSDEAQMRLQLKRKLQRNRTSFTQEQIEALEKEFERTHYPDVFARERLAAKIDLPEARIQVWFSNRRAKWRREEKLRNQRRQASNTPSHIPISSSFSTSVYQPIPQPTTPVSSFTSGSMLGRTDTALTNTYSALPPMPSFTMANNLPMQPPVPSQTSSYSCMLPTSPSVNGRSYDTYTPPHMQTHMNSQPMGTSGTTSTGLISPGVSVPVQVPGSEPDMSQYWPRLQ
Sequence of Transcription factor Sp1 (Homo sapiens) (P08047 whole entry, looked up): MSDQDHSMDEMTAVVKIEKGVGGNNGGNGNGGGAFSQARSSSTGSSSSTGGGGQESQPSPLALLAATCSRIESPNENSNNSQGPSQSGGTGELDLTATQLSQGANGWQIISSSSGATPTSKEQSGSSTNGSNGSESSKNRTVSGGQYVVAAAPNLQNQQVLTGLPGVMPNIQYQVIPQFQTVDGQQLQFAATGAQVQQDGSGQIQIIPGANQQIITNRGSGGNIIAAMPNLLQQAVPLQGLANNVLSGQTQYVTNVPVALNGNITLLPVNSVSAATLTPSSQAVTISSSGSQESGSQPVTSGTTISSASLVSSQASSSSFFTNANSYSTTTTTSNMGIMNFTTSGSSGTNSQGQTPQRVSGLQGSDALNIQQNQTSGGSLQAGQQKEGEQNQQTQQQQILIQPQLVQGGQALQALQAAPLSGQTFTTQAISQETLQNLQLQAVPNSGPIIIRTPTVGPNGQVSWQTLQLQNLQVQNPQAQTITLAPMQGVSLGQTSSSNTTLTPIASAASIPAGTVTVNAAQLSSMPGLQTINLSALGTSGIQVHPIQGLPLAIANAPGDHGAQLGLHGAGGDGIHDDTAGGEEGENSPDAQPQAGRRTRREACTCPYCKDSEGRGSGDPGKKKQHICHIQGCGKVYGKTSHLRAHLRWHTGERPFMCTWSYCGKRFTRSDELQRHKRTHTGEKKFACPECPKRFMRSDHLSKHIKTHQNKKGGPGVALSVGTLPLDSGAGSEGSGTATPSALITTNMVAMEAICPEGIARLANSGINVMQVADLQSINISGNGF
Sequence of Nuclear receptor subfamily 1 group I member 3 (Homo sapiens) (Q14994 whole entry, looked up, the tested form may be a part): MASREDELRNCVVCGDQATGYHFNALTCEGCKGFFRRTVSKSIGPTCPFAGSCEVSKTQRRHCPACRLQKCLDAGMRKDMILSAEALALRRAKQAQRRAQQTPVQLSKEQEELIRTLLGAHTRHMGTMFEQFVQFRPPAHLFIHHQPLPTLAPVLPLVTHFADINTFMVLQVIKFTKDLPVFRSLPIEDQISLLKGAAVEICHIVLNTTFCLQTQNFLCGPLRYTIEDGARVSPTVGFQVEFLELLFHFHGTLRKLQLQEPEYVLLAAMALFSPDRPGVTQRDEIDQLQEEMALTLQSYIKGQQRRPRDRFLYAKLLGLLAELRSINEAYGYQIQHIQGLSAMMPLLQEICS
Sequence of X-box-binding protein 1 (Homo sapiens) (P17861 whole entry, looked up): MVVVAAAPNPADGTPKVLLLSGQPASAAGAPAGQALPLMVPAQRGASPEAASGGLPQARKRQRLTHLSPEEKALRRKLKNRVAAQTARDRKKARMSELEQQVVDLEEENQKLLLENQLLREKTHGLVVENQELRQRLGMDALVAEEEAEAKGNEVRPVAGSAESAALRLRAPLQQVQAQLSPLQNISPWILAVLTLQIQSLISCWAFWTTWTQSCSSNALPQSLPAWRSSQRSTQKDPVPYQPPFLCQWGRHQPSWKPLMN
Sequence of Signal transducer and activator of transcription 3 (Homo sapiens) (P40763 whole entry, looked up): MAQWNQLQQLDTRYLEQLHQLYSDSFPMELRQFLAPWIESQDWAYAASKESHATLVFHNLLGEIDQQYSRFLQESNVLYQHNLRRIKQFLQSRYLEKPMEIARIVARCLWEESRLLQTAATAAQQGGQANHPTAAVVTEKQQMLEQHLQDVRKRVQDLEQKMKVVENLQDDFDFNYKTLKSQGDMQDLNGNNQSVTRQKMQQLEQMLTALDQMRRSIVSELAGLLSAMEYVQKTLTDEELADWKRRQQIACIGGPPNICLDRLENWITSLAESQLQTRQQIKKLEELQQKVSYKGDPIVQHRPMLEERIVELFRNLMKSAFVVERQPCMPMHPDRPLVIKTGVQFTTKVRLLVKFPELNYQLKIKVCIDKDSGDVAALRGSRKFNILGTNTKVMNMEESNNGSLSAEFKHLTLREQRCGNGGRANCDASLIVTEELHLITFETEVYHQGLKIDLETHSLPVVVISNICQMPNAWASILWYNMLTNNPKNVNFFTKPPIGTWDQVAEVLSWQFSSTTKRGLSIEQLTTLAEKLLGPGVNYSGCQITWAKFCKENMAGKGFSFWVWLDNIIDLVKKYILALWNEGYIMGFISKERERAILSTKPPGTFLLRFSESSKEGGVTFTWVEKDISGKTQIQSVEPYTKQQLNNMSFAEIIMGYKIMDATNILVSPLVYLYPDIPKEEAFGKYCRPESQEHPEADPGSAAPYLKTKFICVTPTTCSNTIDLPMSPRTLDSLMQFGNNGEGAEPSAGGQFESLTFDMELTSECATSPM
Sequence of Glucocorticoid receptor (Homo sapiens) (P04150 whole entry, looked up, the tested form may be a part): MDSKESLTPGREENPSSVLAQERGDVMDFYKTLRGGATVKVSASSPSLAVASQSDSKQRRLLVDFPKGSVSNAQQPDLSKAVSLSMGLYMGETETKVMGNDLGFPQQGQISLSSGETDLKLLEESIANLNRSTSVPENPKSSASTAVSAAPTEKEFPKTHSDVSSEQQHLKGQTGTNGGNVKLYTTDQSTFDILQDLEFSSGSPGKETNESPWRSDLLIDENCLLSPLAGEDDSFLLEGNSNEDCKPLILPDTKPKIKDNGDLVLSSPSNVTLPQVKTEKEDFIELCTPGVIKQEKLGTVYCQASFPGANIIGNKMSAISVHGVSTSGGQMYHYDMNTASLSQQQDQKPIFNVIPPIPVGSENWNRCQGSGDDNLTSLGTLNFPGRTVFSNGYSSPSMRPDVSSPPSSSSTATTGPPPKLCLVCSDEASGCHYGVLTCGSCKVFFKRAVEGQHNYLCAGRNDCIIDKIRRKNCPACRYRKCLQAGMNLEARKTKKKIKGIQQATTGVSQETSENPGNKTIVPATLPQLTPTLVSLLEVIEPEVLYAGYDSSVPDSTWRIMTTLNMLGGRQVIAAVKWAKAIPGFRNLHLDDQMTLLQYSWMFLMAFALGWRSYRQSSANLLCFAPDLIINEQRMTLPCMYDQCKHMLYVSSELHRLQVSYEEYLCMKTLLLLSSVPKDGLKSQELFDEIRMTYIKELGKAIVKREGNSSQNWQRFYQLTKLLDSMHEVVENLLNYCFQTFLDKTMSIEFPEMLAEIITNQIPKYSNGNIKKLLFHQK
Sequence of Estrogen-related receptor gamma (Homo sapiens) (P62508 whole entry, looked up, the tested form may be a part): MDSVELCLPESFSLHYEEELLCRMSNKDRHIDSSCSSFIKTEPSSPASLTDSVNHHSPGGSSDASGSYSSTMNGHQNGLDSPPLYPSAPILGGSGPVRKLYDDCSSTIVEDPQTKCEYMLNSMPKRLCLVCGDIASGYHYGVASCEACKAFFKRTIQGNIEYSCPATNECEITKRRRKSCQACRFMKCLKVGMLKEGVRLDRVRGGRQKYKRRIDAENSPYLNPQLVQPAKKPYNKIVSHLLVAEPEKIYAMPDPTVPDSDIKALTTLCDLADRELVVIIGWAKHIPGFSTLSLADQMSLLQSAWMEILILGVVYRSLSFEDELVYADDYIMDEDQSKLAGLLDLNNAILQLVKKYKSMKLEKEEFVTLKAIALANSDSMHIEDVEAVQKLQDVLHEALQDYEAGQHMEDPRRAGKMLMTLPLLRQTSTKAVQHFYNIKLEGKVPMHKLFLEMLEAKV

With `O=C(OC[C@H]1O[C@@H](OC(=O)c2cc(O)c(O)c(OC(=O)c3cc(O)c(O)c(O)c3)c2)[C@H](OC(=O)c2cc(O)c(O)c(OC(=O)c3cc(O)c(O)c(O)c3)c2)[C@@H](OC(=O)c2cc(O)c(O)c(OC(=O)c3cc(O)c(O)c(O)c3)c2)[C@@H]1OC(=O)c1cc(O)c(O)c(OC(=O)c2cc(O)c(O)c(O)c2)c1)c1cc(O)c(O)c(OC(=O)c2cc(O)c(O)c(O)c2)c1`, the compound was called inactive in [1], in [2], in test [3], in [4], in test [5] and in test [6]. In addition, the call in [7], in test [8], in test [9], in test [10], in test [11] and in [12] was inactive. Further, the compound was called inactive in test [13] and in test [14].

On to `CC(C)=CCC/C(C)=C\CO`, for which the call in test [1], in test [3], in [4], in test [5], in test [6] and in [7] was inactive. Also, the call in test [8], in test [9], in test [10], in test [11], in test [12] and in test [15] was inactive. Moreover, the compound was classed as inactive in test [16]. For the same compound, the AC50 in test [2] was 7.34 µM (active).

Regarding `CCN(C(=O)c1cc(C)cc(OC[C@H](C)Nc2ccncc2)c1)C(C)C`, the result in test [1], in test [4], in test [5], in test [7], in [8] and in test [9] was inactive. Further, the outcome in test [10], in test [11], in test [13] and in test [14] was inactive. Besides, the AC50 is 4.97 µM (active) in test [2] and 18.2 µM (active) in test [6].

On to `Cc1[nH]cnc1C[C@H]1CCc2c(C)c3ccccc3n2C1=O`, for which the AC50 in test [1] is 37.2 µM (active); in test [2], 7.57 µM (active); in [3], 18.9 µM (active); in test [8], 29.7 µM (active); in test [9], 15.8 µM (active); in test [10], 40.8 µM (active). Also, the AC50 in test [12] was 29.7 µM (active); in test [14], 20.4 µM (active). Moreover, the result in test [4], in test [5], in [6], in test [7], in [11] and in [17] was inactive. Further, the result in [16] was inactive.

As to `CC(C)=CCC/C(C)=C/CO`, the outcome in test [1], in [2], in test [3], in test [5], in [6] and in test [7] was inactive. Also, the compound was classed as inactive in [8], in test [9], in test [10], in [11], in test [12] and in test [14]. Also, the compound was called inactive in [16].

In the case of `CCOC(=O)CC(CC(=O)OCC)(OC(C)=O)C(=O)OCC`, the outcome in test [1], in [3], in [5], in test [6], in test [7] and in [8] was inactive. Moreover, the compound was called inactive in test [9], in test [10], in [11], in [12], in test [13] and in test [15]. Also, the AC50 in [2] is 27.3 µM (active).
